Four compounds from PubChem BioAssay (NCI) can be followed below.

What all share (experiment): NCI-60 one-dose screen, 48 h (100 = growth as untreated, 0 = no growth, -100 = all killed)
Experiment [1] concerns SR leukemia.
The subject of experiment [2] is RPMI-8226 leukemia. As to conditions: 10 µM unless noted.
The subject of experiment [3] is OVCAR-8 ovarian.
Experiment [4] has as its system OVCAR-5 ovarian.
For experiment [5], the system named is OVCAR-4 ovarian.
For experiment [6], the system named is SK-OV-3 ovarian. Conditions: 10 µM unless noted.
Experiment [7] concerns IGROV1 ovarian.
The subject of experiment [8] is OVCAR-3 ovarian.
The subject of experiment [9] is HS 578T breast.
Experiment [10] deals with NCI/ADR-RES ovarian.
The subject of experiment [11] is T-47D breast.
Experiment [12] has as its system MDA-MB-435 melanoma.
In experiment [13] the test system is SW-620 colon.
The test system of experiment [14] is MCF7 breast.
For experiment [15], the system named is HCT-116 colon.
Experiment [16] concerns HCC-2998 colon.
Experiment [17] relates to KM12 colon.
Experiment [18] has as its system BT-549 breast. As to conditions: 10 µM unless noted.

Molecules are shown by their SMILES. Several values for one entry are separate records, joined by “and”; a condition that tells them apart may be missing. Identical values can stand only once. The panel holds about 83,000 compounds, 20% with a hit somewhere; the sample as a whole holds those more often.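 Results are percent growth after 48 hours of single-concentration exposure. 100 means growth as in untreated cells, lower positive values show inhibition; negative values down to -100 show cell death.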 A number with no mark means an inactive call. Activity calls are given as the source filed them. How the source made its calls: active means growth percent below 10; inactive means the rest.

With `Cc1[nH]c(-c2nc3ccccc3[nH]2)c(C)c1C(=O)NC(C)C1CCCCC1` (stereo unspecified), the growth in [1] (10 µM) is 69%; in [1] (100 µM), -44.3% (active); in [2] it was -65.3% [100 µM] (active); in experiment [3] (10 µM), 96.9%; in experiment [3] (100 µM) it was -61.5% (active); in experiment [4] (10 µM), 94%. For the same compound, the growth in experiment [4] (100 µM) is -95.4% (active); in experiment [5] (10 µM), 92.1%; in experiment [5] (100 µM), -84.1% (active); in experiment [6], -77.6% [100 µM] (active); in experiment [7] (10 µM), 90.9%; in experiment [7] (100 µM), -67.8% (active). Moreover, the growth was 90% in [8] (10 µM); -86.9% (active) in [8] (100 µM); 82.8% in experiment [9] (10 µM); -39% (active) in experiment [9] (100 µM); 85.5% in experiment [10] (10 µM); -79.7% (active) in experiment [10] (100 µM). Also, the growth in [11] (10 µM) is 89%; in experiment [11] (100 µM), -58.1% (active); in experiment [12] (10 µM) it was 37.5%; in experiment [12] (100 µM), -94.8% (active); in [13] (10 µM), 92.9%; in experiment [13] (100 µM) it was -68.8% (active). Further, the growth was 71.1% in experiment [14] (10 µM); -73.7% (active) in experiment [14] (100 µM); 85.5% in experiment [15] (10 µM); -76.8% (active) in experiment [15] (100 µM); 97.9% in [16] (10 µM); -82.6% (active) in experiment [16] (100 µM). Further, the growth in experiment [17] (10 µM) was 84.4%; in [17] (100 µM), -91.8% (active).

As to `CC(C)(C)c1ccc(O)c(CNC2CCCCC2)c1`, the growth in experiment [1] (10 µM unless noted) is 80% and 83.5%; in experiment [2], 82% and 74.9%; in [3] (10 µM unless noted), 101% and 88.9%; in [4] (10 µM unless noted) it was 106% and 93%; in experiment [5] (10 µM unless noted), 82.8%; in experiment [6], 108% and 97.8%. Besides, the growth was 97.7% and 92% in experiment [7] (10 µM unless noted); 111% and 92.8% in experiment [8] (10 µM unless noted); 89.2% and 89.9% in [9] (10 µM unless noted); 98.5% in experiment [10] (10 µM unless noted); 112% and 75.9% in experiment [11] (10 µM unless noted); 85.1% in [18]. The growth in experiment [12] (10 µM unless noted) is 97.9% and 96.6%; in [13] (10 µM unless noted), 101% and 98.5%; in experiment [14] (10 µM unless noted), 93% and 93.8%; in [15] (10 µM unless noted) it was 86.7% and 88.3%; in [16] (10 µM unless noted) it was 52.7% and 104%; in [17] (10 µM unless noted), 105% and 92.2%.

Take `CC(=O)Nc1ccc(O)cc1`: the growth in experiment [1] (10 µM unless noted) was 117% and 98.7%; in experiment [2], 105%; in [3] (10 µM unless noted), 92.1% and 103% and 109%; in [4] (10 µM unless noted), 91.6% and 118% and 105%; in experiment [5] (10 µM unless noted), 105% and 131%; in experiment [6] it was 114% and 115% and 91.5%. Also, the growth is 107% and 114% in [7] (10 µM unless noted); 103% and 102% and 107% in [8] (10 µM unless noted); 113% and 109% in [9] (10 µM unless noted); 101% and 93.7% and 104% in experiment [10] (10 µM unless noted); 116% and 103% and 93.9% in experiment [11] (10 µM unless noted); 94.3% and 78.1% and 101% in [18]. Moreover, the growth in experiment [12] (10 µM unless noted) is 105% and 109% and 110%; in [13] (10 µM unless noted), 106% and 108% and 103%; in experiment [14] (10 µM unless noted), 100% and 68.3% and 107%; in experiment [15] (10 µM unless noted), 100% and 120% and 104%; in experiment [16] (10 µM unless noted) it was 102% and 68.4% and 110%; in experiment [17] (10 µM unless noted), 99.4% and 38.3% and 107%.

As to `CC(C)CNC(=O)c1ccccc1C(=O)NC1(C(=O)NCC(C)C)CCCC1`, the growth in experiment [1] (10 µM unless noted) was 110% and 90.5%; in [2] it was 105%; in experiment [3] (10 µM unless noted), 101% and 104%; in experiment [4] (10 µM unless noted) it was 98.6% and 98.3%; in experiment [5] (10 µM unless noted), 107% and 111%; in experiment [6], 107% and 99.5%. Further, the growth in experiment [7] (10 µM unless noted) was 111% and 102%; in experiment [8] (10 µM unless noted), 116% and 109%; in [9] (10 µM unless noted) it was 110% and 105%; in experiment [10] (10 µM unless noted), 106% and 105%; in experiment [11] (10 µM unless noted), 106% and 95.5%; in experiment [18], 122% and 115%. Besides, the growth is 101% and 105% in [12] (10 µM unless noted); 102% and 106% in experiment [13] (10 µM unless noted); 103% and 106% in experiment [14] (10 µM unless noted); 106% and 104% in experiment [15] (10 µM unless noted); 101% and 103% in experiment [16] (10 µM unless noted); 112% and 104% in experiment [17] (10 µM unless noted).
